Inconclusive results are not listed. Active and inactive are the calls of the source. How the source made its calls: active means hit-call score of the fitted dose curve at least 0.9, where 1 is the maximum; inconclusive means response in the unintended direction; inactive means score below 0.9.
Experiment: IUF_NPC2-5_cytotoxicity_72hr: Cytotoxicity Assessment at 72 hours in the Leibniz Research Institute for Environmental Medicine (IUF) Neural Progenitor Cell Migration and Differentiation Assay for Cytotoxicity (NPC2-5) (AID 2284306);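 further: LDH release into supernatant measured by resorufin fluorescence marking membrane damage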
Outline: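 Membrane-integrity cytotoxicity at 72 h, read as LDH-driven resorufin fluorescence in supernatant. hNPC spheres from fetal cortex differentiate on coated plates in N2 medium, 37C, 5% CO2; seven serial compound concentrations plus solvent control (DMSO ≤0.1%).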

Q: For `C[n+]1ccc(-c2cc[n+](C)cc2)cc1`, which outcome is on record?
A: Its outcome is “inactive”.

Q: Which outcome does the source give for `C/C(=C/C=C/[C@@H](C)C(=O)O)[C@H]1CN[C@H](C(=O)O)[C@H]1CC(=O)O` here?
A: The outcome was “inactive”.

Q: For `CP(=O)(O)CCC(N)C(=O)O` (configuration not stated), which outcome is on record?
A: Its outcome is “inactive”.

Q: Which outcome does the source give for `[O-][Cl+3]([O-])([O-])O` here?
A: Its outcome is “inactive”.

Q: For `CCOP(=S)(OCC)SCS(=O)C(C)(C)C` (configuration not stated), which outcome is on record?
A: Its outcome is “inactive”.

Q: Which outcome does the source give for `C[n+]1ccc(-c2ccccc2)cc1` here?
A: Its outcome is “inactive”.

Q: Which outcome does the source give for `Cn1nc(C(F)(F)F)c(CS(=O)(=O)C2=NOC(C)(C)C2)c1OC(F)F` here?
A: Its outcome is “inactive”.

Q: Which outcome does the source give for `CC1(C)C(C=C(Cl)c2ccc(Cl)cc2)C1C(=O)OC(C#N)c1ccc(F)c(Oc2ccccc2)c1` (configuration not stated) here?
A: The outcome was “inactive”.

Q: With `CCOP(=O)(Oc1cnc(C(C)(C)C)nc1)OC(C)C` (configuration not stated) as the compound, how does the outcome read?
A: Its outcome is “inactive”.

Q: Which outcome does the source give for `CC1(C)[C@H](C=C(Cl)Cl)[C@H]1C(=O)OCc1c(F)c(F)cc(F)c1F` here?
A: The outcome was “inactive”.

Q: With `CC(=O)[O-].CC(=O)[O-].O.O.O.[Pb+2]` as the compound, how does the outcome read?
A: Its outcome is “inactive”.

Q: Which outcome does the source give for `CC1(C)C(C=C(Cl)Cl)C1C(=O)O[C@H](C#N)c1cccc(Oc2ccccc2)c1` (some centres not stated) here?
A: The outcome was “inactive”.

Q: Which outcome does the source give for `CCOP(=O)(OCC)OC(Cl)C(Cl)(Cl)Cl` (configuration not stated) here?
A: The outcome was “inactive”.

Q: With `CCOP(=O)(OCC)SCSC(C)(C)C` as the compound, how does the outcome read?
A: Its outcome is “inactive”.

Q: Which outcome does the source give for `CC1(C)[C@@H](C=C(Cl)Cl)[C@@H]1C(=O)O[C@@H](C#N)c1ccc(F)c(Oc2ccccc2)c1` here?
A: Its outcome is “inactive”.

Q: For `COP(=O)(OC)SCN1C(=O)c2ccccc2C1=O`, which outcome is on record?
A: The outcome was “inactive”.

Q: Which outcome does the source give for `CC(=O)[O-].[Tl+]` here?
A: The outcome was “inactive”.

Reference: PubChem BioAssay (EPA / NIEHS)
